From ChEMBL document CHEMBL4888484, “Replenishing the malaria drug discovery pipeline: Screening and hit evaluation of the MMV Hit Generation Library 1 (HGL1) against asexual blood stage Plasmodium falciparum ,using a nano luciferase reporter read-out” (2022) come the findings set out here.

About 540 (0.36%) of roughly 150,000 compounds showed an effect of 50% or more. This is one part of a sample in which strong results are shown more often than they occur.

The assay has as its system Plasmodium falciparum. The experiment in a line: Primary screen in NF54 nanoGlo assay, in single point, at 2uM, 72h; a lower Z score goes with more inhibition. The class given is functional, Erythrocyte. Particulars: timepoint 72 hour.
As a reminder, the % Inhibition is the drop in the measured response relative to a control, in per cent. For `Cc1ccc(S(=O)(=O)N2CCC([C@H](NC(=O)c3ccccc3)C(=O)N3CCCC3)CC2)cc1`, the “% Inhibition” value is reported as -14% and the Z score is reported as 1.34.
For `O=C1NCCCOc2cccc(c2)[C@H]2c3ccc(cc3CCN2C(=O)CCN2CCOCC2)Oc2ccc(O)c1c2`, in that order: 39% and -8.79.
For `Cc1ccc(-c2c[n+](-c3ccc(OC(F)F)cc3)c3n2CCCCC3)cc1`, in that order: 66% and -12.11.
For the compound `COc1ccc(CN2C(=O)c3cc(-c4ccc(OC)cc4)nn3C[C@@]2(C)C(=O)NCc2ccccc2)cc1`, the “% Inhibition” value is on record as 6% and the Z score is on record as -0.96.
The corresponding values for `Cc1ccc2c(NC(=O)NCC3(CO)CCC3)cccc2n1` are -9% and 1.22.
The corresponding values for `CN1CCC(N(C)C(=O)c2ccccc2NC2CCCCC2)CC1` are 6% and -1.03.
For `O=C(Nc1ccc(Cl)cn1)c1cccc2ccccc12`, in that order: -6% and 1.15.
As for `Cc1n[nH]c(C)c1CCCNC(=O)[C@@H]1Cc2ccccc2CN1C`, the “% Inhibition” value was -7% and the Z score is reported as 1.24.
The corresponding values for `O[C@H]1CCN(Cc2cccc(OCCCCN3CCOCC3)c2)C[C@@H]1O` are 4% and -0.63.
For `COc1ccc(N2C(=O)c3ccccc3[C@@H]2c2cn(C)c3ccccc23)cc1`, the “% Inhibition” value is reported as 7% and the Z score is -0.85.
As for `Cc1cc(C(=O)Cn2cc(Cl)c(=O)[nH]c2=O)c(Cl)cc1F`, the “% Inhibition” value is reported as -1% and the Z score stood at 0.1.
The corresponding values for `CN1CCO[C@@H](CNc2ncnc3c2cnn3-c2ccccc2F)C1` are -1% and 0.08.
On to `Cc1cc(C)nc(O[C@H]2CCCN(C(=O)c3cccn(C)c3=O)C2)n1`, for which the “% Inhibition” value is listed as -2% and the Z score came to 0.22.
With `CCCCCc1nc([C@H](C)N2CCN(C)CC2)n(-c2cc(C)ccn2)n1`, the “% Inhibition” value is reported as -3% and the Z score stood at 0.42.
The corresponding values for `Cc1c(F)cccc1NC(=O)N1CCN(C2=CC3=N[C@@H](C)CN3C=N2)CC1` are 57% and -7.99.
The corresponding values for `O=C(Cn1nnc2ccccc21)N(Cc1nc(-c2ccccc2)cs1)C1(C(=O)Nc2ccc3c(c2)OCO3)CCCC1` are -7% and 0.77.
Turning to `CCc1ccccc1Nc1c2c(nc3ccccc13)CCCC2`, the “% Inhibition” value came to 9% and the Z score is listed as -1.19.
The corresponding values for `Nc1ncnc(NCCc2ccccc2)n1` are 2% and -0.24.
For `COCCC(CNC(C)c1nccnc1C)NC(=O)OC(C)(C)C` (centres undefined), in that order: -12% and 1.51.
The corresponding values for `COc1ccc(-c2cc(C(=O)N[C@H]3CCN(c4ccc(=O)n(C)n4)C3)c(C)n2C)cc1` are 67% and -11.23.
For the compound `COc1ccc(OC)c([C@@H]2CCCN2c2nnc(-c3ccccn3)s2)c1`, the “% Inhibition” value was -13% and the Z score was 2.07.
The corresponding values for `COc1c[nH]c(C(=O)NC2CCCC2)cc1=O` are -5% and 0.85.
With `Cc1cc(N)n(-c2ccc(-c3noc(-c4cc(C(C)C)on4)n3)cc2)n1`, the “% Inhibition” value was 15% and the Z score is given as -3.24.
For the compound `Cn1cnnc1N1CCN(C(=O)NC[C@]2(C)C[C@H]2c2ccccc2)CC1`, the “% Inhibition” value is recorded as -9% and the Z score is on record as 1.79.
The corresponding values for `N#Cc1cccc(S(=O)(=O)N2CCCCCCC2)c1` are 4% and -0.83.
For `Cc1ccc(C(F)(F)C(=O)NCCC(=O)NS(C)(=O)=O)cc1`, in that order: 57% and -7.27.
The corresponding values for `C[C@H](Nc1ccc(C#N)cn1)c1cccc(-n2cccn2)c1` are 0% and 0.03.
`Cc1nc(-c2ccccc2)cc(N2CCN(CCc3ccccc3)CC2)n1`: the “% Inhibition” value amounted to 0% and the Z score is reported as 0.
The corresponding values for `CCc1c2c(=O)n(-c3nc4ccccc4s3)[nH]c2cc(=O)n1CCCN1CCOCC1` are 81% and -10.48.
The corresponding values for `COc1cc(OC)cc(-c2c3c(O)nn(C(C)C)c3nc3[nH]c(=O)n(C)c23)c1` are -3% and 0.3.
The corresponding values for `CC(=O)Nc1ncc(Br)cc1C` are 33% and -0.41.
As for `COc1cccc(CN2C(=O)c3cc4ccc(OC)cc4n3C[C@@]2(C)C(=O)NC2CCCCCC2)c1`, the “% Inhibition” value is -12% and the Z score is given as 1.58.
For `Nc1ncc(C(=O)N2CCC3(CCCCCC3)C2)s1`, in that order: 97% and -17.77.
With `Cc1ccc(C(=O)C[n+]2cc(-c3ccc(-c4ccccc4)cc3)n(C)c2N)cc1`, the “% Inhibition” value is given as 42% and the Z score stood at -0.38.
For `Cc1ccccc1CN[C@H]1CCCOCC1`, in that order: -4% and 0.53.
The corresponding values for `CCn1c(-c2cc(NC(=O)c3ccncc3)[nH]n2)cc2ccc(OC)cc21` are 34% and -3.83.
The corresponding values for `O=C(Nc1cc(N2CCCS2(=O)=O)ccc1O)c1cccc(Oc2cccc(C(F)(F)F)c2)c1` are 99% and -18.11.
For the compound `Cc1cccc(NC(=O)Cn2ccc3ccc(-c4nnc(C)o4)cc32)c1`, the “% Inhibition” value was 6% and the Z score was -0.76.
For `CC(C1CC1)n1cc(NC(=O)N2CCC(C(F)(F)F)C2(C)C)cn1` (centres undefined), in that order: -10% and 1.23.
The corresponding values for `CCc1nnc([C@@H]2CCCN2C(=O)NCc2ccc(F)cc2)[nH]1` are -5% and 0.68.
The corresponding values for `Cc1ccc(C(=O)Nc2c(C)nc(N3CCOCC3)nc2C)cc1C` are 13% and -2.05.
`CN1C(=O)CCC12CCN(S(=O)(=O)Cc1ccc(Cl)cc1F)CC2`: the “% Inhibition” value is -3% and the Z score is listed as 0.59.
